This is an account of results in PubChem BioAssay (NCI).

Assay [1] is described as follows: NCI Yeast Anticancer Drug Screen. Data for the rad50 strain (AID 155).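 Note: 0% = growth of vehicle-only cultures of the same strain.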 The following applies: S. cerevisiae rad50 strain growth inhibition, active compounds read high. An outline of the steps:
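Relative growth inhibition (compound vs vehicle) was measured in yeast with a defined repair-gene alteration.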

Assay [2] in a line: NCI Yeast Anticancer Drug Screen. Data for the mec2-1 strain (AID 157). The following applies: S. cerevisiae mec2-1 strain, active compounds read high. In short, it runs like this:
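Readout is yeast growth inhibition, normalised to vehicle-treated controls, in the mec2-1 strain exposed to compound.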

Assay [3] is described as follows: NCI Yeast Anticancer Drug Screen. Data for the sgs1 mgt1 strain (AID 161).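 Note: 0% = growth of cultures given vehicle only.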 The settings on record: S. cerevisiae sgs1 mgt1 strain, active compounds read high. In short, it runs like this: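 Growth of a repair-deficient yeast mutant was monitored after compound treatment and expressed as inhibition relative to vehicle-treated cultures.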
Assay [4] is described as follows: NCI Yeast Anticancer Drug Screen. Data for the cln2 rad14 strain (AID 165).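 Note: 0% = growth equal to vehicle treated cultures.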 The following applies: S. cerevisiae cln2 rad14 strain, active compounds read high. In short, it runs like this: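 Relative to vehicle controls, growth inhibition of compound-treated cln2 rad14 yeast was recorded.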
Assay [5] in a line: NCI Yeast Anticancer Drug Screen. Data for the bub3 strain (AID 167). The settings on record: S. cerevisiae bub3 mutant strain, active compounds read high. In short, it runs like this: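 Screening used yeast with an engineered genetic alteration affecting cell cycle control. Compound-exposed cultures were compared with vehicle cultures, and reduced growth was taken as inhibition.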

Assay [6] is described as follows: NCI Yeast Anticancer Drug Screen. Data for the mlh1 rad18 strain (AID 175). The following applies: S. cerevisiae mlh1 rad18 strain growth inhibition, active compounds read high. An outline of the steps: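 Test agents were incubated with a yeast strain of defined genotype (DNA damage repair defect). Inhibition of growth was derived by comparison with vehicle-exposed cultures.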

The mark [7] stands for this setting: at 5.0 µM (retest, dose inferred, filed as 0.5).
[8] abbreviates: at 50.0 µM (retest, dose inferred, filed as 5.0).

Structures are written as SMILES. The panel holds about 79,000 compounds, 15% with a hit somewhere; the sample as a whole holds those more often. A number with no mark means an inactive call. Calls of active or inactive are those of the source. Cut-off read from the data, not from the text of the source: active = growth inhibition above about 70%; inactive = the rest.

Take `S=C(C(=S)N1CCOCC1)N1CCOCC1`: the growth inhibition in assay [1] (setting [7]) is 14%; in assay [1] (setting [8]) it was 16%; in assay [1] (at 50.0 µM), 0.05%; in assay [2] (setting [7]), 12%; in assay [2] (setting [8]), 16%; in assay [2] (at 50.0 µM), 26.1%. Further, the growth inhibition in assay [3] (setting [7]) is 19%; in assay [3] (setting [8]) it was 27%; in assay [3] (at 50.0 µM), 12.8%; in assay [4] (setting [7]), 15%; in assay [4] (setting [8]), 12%; in assay [4] (at 50.0 µM), -16.8%. Besides, the growth inhibition in assay [5] (setting [7]) was 22%; in assay [5] (setting [8]) it was 23%; in assay [5] (at 50.0 µM) it was 11.8%; in assay [6] (setting [7]) it was 16%; in assay [6] (setting [8]), 16%; in assay [6] (at 50.0 µM), 7.95%.

For `COc1ccc2c(c1)C(O)=C(CC=C(C)C)C(=O)C2=O`, the growth inhibition in assay [1] (setting [7]) was -2%; in assay [1] (setting [8]) it was 16%; in assay [1] (at 50.0 µM), 26.8%; in assay [2] (setting [7]), 22%; in assay [2] (setting [8]), 46%; in assay [2] (at 50.0 µM), 35%. In addition, the growth inhibition in assay [3] (setting [7]) was 27%; in assay [3] (setting [8]), 61%; in assay [3] (at 50.0 µM) it was 20.2%; in assay [4] (setting [7]), 7%; in assay [4] (setting [8]), 1%; in assay [4] (at 50.0 µM), 46.3%. For the same compound, the growth inhibition is 8% in assay [5] (setting [7]); 23% in assay [5] (setting [8]); 4.1% in assay [5] (at 50.0 µM); 35% in assay [6] (setting [7]); 79% (active) in assay [6] (setting [8]); 41.4% in assay [6] (at 50.0 µM).

Regarding `Cc1ccc(C(=O)CC(O)(C(F)(F)F)C(F)(F)F)cc1[N+](=O)[O-]`, the growth inhibition in assay [1] (setting [7]) was 17%; in assay [1] (setting [8]), 95% (active); in assay [1] (at 50.0 µM) it was 88.9% (active); in assay [2] (setting [7]) it was -17%; in assay [2] (setting [8]), 97% (active); in assay [2] (at 50.0 µM), 90% (active). Also, the growth inhibition was 3% in assay [3] (setting [7]); 45% in assay [3] (setting [8]); 92.2% (active) in assay [3] (at 50.0 µM); 25% in assay [4] (setting [7]); 94% (active) in assay [4] (setting [8]); 89.5% (active) in assay [4] (at 50.0 µM). Also, the growth inhibition was 5% in assay [5] (setting [7]); 96% (active) in assay [5] (setting [8]); 90.5% (active) in assay [5] (at 50.0 µM); 9% in assay [6] (setting [7]); 97% (active) in assay [6] (setting [8]); 87.4% (active) in assay [6] (at 50.0 µM).

With `COc1ccc(Oc2cc3c[n+](C)ccc3cc2OC)cc1`, the growth inhibition in assay [1] (setting [7]) is 4%; in assay [1] (setting [8]) it was 90% (active); in assay [1] (at 50.0 µM) it was 99% (active); in assay [2] (setting [7]) it was -3%; in assay [2] (setting [8]), 57%; in assay [2] (at 50.0 µM), 99% (active). For the same compound, the growth inhibition was -3% in assay [3] (setting [7]); 91% (active) in assay [3] (setting [8]); 99.4% (active) in assay [3] (at 50.0 µM); 2% in assay [4] (setting [7]); 70% (active) in assay [4] (setting [8]); 98% (active) in assay [4] (at 50.0 µM). Moreover, the growth inhibition was 0% in assay [5] (setting [7]); 90% (active) in assay [5] (setting [8]); 98% (active) in assay [5] (at 50.0 µM); 15% in assay [6] (setting [7]); 88% (active) in assay [6] (setting [8]); 98.8% (active) in assay [6] (at 50.0 µM).

Regarding `Nc1ncnc2c1ncn2C1OCC(O)C1O` (stereo not given), the growth inhibition in assay [1] (setting [7]) was 24%; in assay [1] (setting [8]) it was 66%; in assay [1] (at 50.0 µM), 81.6% (active); in assay [2] (setting [7]) it was 33%; in assay [2] (setting [8]), 68%; in assay [2] (at 50.0 µM), 78.2% (active). For the same compound, the growth inhibition in assay [3] (setting [7]) was 20%; in assay [3] (setting [8]) it was 74% (active); in assay [3] (at 50.0 µM), 72.9% (active); in assay [4] (setting [7]) it was 29%; in assay [4] (setting [8]), 58%; in assay [4] (at 50.0 µM), 64.5%. For the same compound, the growth inhibition was 20% in assay [5] (setting [7]); 82% (active) in assay [5] (setting [8]); 82.7% (active) in assay [5] (at 50.0 µM); 21% in assay [6] (setting [7]); 86% (active) in assay [6] (setting [8]); 82.2% (active) in assay [6] (at 50.0 µM).

On to `COC(=O)c1ccc(C)cc1C1CN=NC12Cc1cccc(C)c1C2=O` (stereo not given), for which the growth inhibition is 1% in assay [1] (setting [7]); 9% in assay [1] (setting [8]); 26.8% in assay [1] (at 50.0 µM); -1% in assay [2] (setting [7]); 10% in assay [2] (setting [8]); 24.9% in assay [2] (at 50.0 µM). The growth inhibition in assay [3] (setting [7]) was 16%; in assay [3] (setting [8]), 22%; in assay [3] (at 50.0 µM), 8.65%; in assay [4] (setting [7]) it was 5%; in assay [4] (setting [8]), 10%; in assay [4] (at 50.0 µM), 83.5% (active). The growth inhibition in assay [5] (setting [7]) is -2%; in assay [5] (setting [8]), 23%; in assay [5] (at 50.0 µM), 41.8%; in assay [6] (setting [7]), -1%; in assay [6] (setting [8]), 6%; in assay [6] (at 50.0 µM), 2.55%.

In the case of `O=C(CC(c1cccnc1)C(C(=O)c1ccc(Cl)cc1)C(CC(=O)c1ccc(Cl)cc1)c1cccnc1)c1ccc(Cl)cc1` (stereo not given), the growth inhibition in assay [1] (setting [7]) was 80% (active); in assay [1] (setting [8]), 92% (active); in assay [1] (at 50.0 µM), 59.3%; in assay [2] (setting [7]), 48%; in assay [2] (setting [8]) it was 95% (active); in assay [2] (at 50.0 µM), 65.2%. In addition, the growth inhibition in assay [3] (setting [7]) was 56%; in assay [3] (setting [8]), 96% (active); in assay [3] (at 50.0 µM), 52.2%; in assay [4] (setting [7]), 32%; in assay [4] (setting [8]), 96% (active); in assay [4] (at 50.0 µM), 36.9%. The growth inhibition in assay [5] (setting [7]) is 11%; in assay [5] (setting [8]), 92% (active); in assay [5] (at 50.0 µM) it was 30.8%; in assay [6] (setting [7]), 63%; in assay [6] (setting [8]) it was 93% (active); in assay [6] (at 50.0 µM), 87.1% (active).

Regarding `Cc1cccc2c1NC(c1c(C)[nH]c3ccccc13)C2` (stereo not given), the growth inhibition was 1% in assay [1] (setting [7]); 10% in assay [1] (setting [8]); 28.8% in assay [1] (at 50.0 µM); -1% in assay [2] (setting [7]); 5% in assay [2] (setting [8]); 25.3% in assay [2] (at 50.0 µM). For the same compound, the growth inhibition in assay [3] (setting [7]) is -4%; in assay [3] (setting [8]) it was 8%; in assay [3] (at 50.0 µM) it was 27.2%; in assay [4] (setting [7]), 0%; in assay [4] (setting [8]), -2%; in assay [4] (at 50.0 µM), 30.4%. Further, the growth inhibition was -3% in assay [5] (setting [7]); 17% in assay [5] (setting [8]); 30.1% in assay [5] (at 50.0 µM); -3% in assay [6] (setting [7]); -22% in assay [6] (setting [8]); 67.2% in assay [6] (at 50.0 µM).

On to `Cc1nn(C(=O)c2ccccc2O)c2c1C(c1ccc(O)cc1O)SC(N)=N2` (stereo not given), for which the growth inhibition was -31% in assay [1] (setting [7]); 28% in assay [1] (setting [8]); 46% in assay [1] (at 50.0 µM); -1% in assay [2] (setting [7]); 47% in assay [2] (setting [8]); 22.6% in assay [2] (at 50.0 µM). Also, the growth inhibition in assay [3] (setting [7]) is -3%; in assay [3] (setting [8]), 24%; in assay [3] (at 50.0 µM), 42.5%; in assay [4] (setting [7]), 16%; in assay [4] (setting [8]), 27%; in assay [4] (at 50.0 µM) it was 41%. Moreover, the growth inhibition in assay [5] (setting [7]) is 15%; in assay [5] (setting [8]), 81% (active); in assay [5] (at 50.0 µM), 71.7% (active); in assay [6] (setting [7]), -4%; in assay [6] (setting [8]), 54%; in assay [6] (at 50.0 µM), 48.2%.

For the compound `CCCCCCCCCCCOc1cccc(N2C(N)=NC(N)=NC2(C)C)c1`, the growth inhibition in assay [1] (setting [7]) is 99% (active); in assay [1] (setting [8]), 91% (active); in assay [1] (at 50.0 µM), 98.8% (active); in assay [2] (setting [7]) it was 99% (active); in assay [2] (setting [8]) it was 96% (active); in assay [2] (at 50.0 µM), 99.5% (active). The growth inhibition is 99% (active) in assay [3] (setting [7]); 96% (active) in assay [3] (setting [8]); 98.6% (active) in assay [3] (at 50.0 µM); 98% (active) in assay [4] (setting [7]); 90% (active) in assay [4] (setting [8]); 58.5% in assay [4] (at 50.0 µM). The growth inhibition in assay [5] (setting [7]) is 98% (active); in assay [5] (setting [8]), 96% (active); in assay [5] (at 50.0 µM), 99.1% (active); in assay [6] (setting [7]), 99% (active); in assay [6] (setting [8]) it was 95% (active); in assay [6] (at 50.0 µM), 98.7% (active).
